S1P4 antag = blocks the human S1P4 receptor; inhibition, % at 4.98 µM; O95977; S1P4-expressing cells, antagonist mode, reporter read-out; 220,000 compounds, 0.26% hits; AID 1510; in the data active means inhibition above about 29%
S1P4 ag = human S1P4 receptor agonism; S1P4-expressing cell line, agonist reporter assay; activation, % at 4.98 µM; 220,000 compounds, 0.35% hits; in the data active means activation above about 11%
HSV replic up = increases HSV replication in cells; 220,000 compounds, 0.005% hits; AID 1956; maximum fold increase; HSV replication augmentation in cells, fold increase; in the data active means maximum fold increase above about 1.5; tested in PC3 cells
Hsp70 act = Hsp70 transcriptional activation, primary screen | HeLa Hsp70 promoter luciferase reporter, luminescence; scaled: vehicle 0, proteasome-inhibitor control 100% | AID 1203 | activation, % at 10 µM | 200,000 compounds, 0.04% hits;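 active means activation above the mean across all tested compounds plus 3 SD, cutoff set per campaign, cut at about 5.5% in these data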
L929 necroptosis = blocks zVAD induced death of L929 cells; L929 zVAD necroptosis rescue, ATP luminescence, 24 h; with zVAD 60 µM; viability rescue, % at 10 µM; 220,000 compounds, 0.38% hits;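 active means activation, scaled between plate controls, above about 75%, limit read from the data; inactive means activation under that limit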
TNF death inh = inhibitors of TNF-alpha induced necroptosis in Jurkat FADD-/- cells | Jurkat FADD-/- TNF necroptosis rescue, ATP luminescence, 24 h; 0 = TNF only, 100 = no-TNF cells | activation (protection from cell death), % at 10 µM | 220,000 compounds, 0.068% hits;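 active means activation, meaning protection from cell death, of at least 50% relative to plate controls; inactive means activation below 50%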;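 further: necroptosis triggered by 40 ng/mL TNF-alpha added together with compound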
zVAD death conf = confirmed blocker of zVAD induced death in L929 cells. shares compounds with L929 necroptosis. activation (protection from necroptosis), % at 10 µM. AID 463117. 760 compounds, 16% hits. L929 zVAD-induced necroptosis rescue, ATP luminescence, 24 h;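 active means mean protection from necroptosis of at least 50% over duplicate tests; inactive means mean protection below 50%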
S1P4 agonist cf = confirmation of human S1P4 receptor agonists; S1P4 agonist cell-based reporter assay; shares compounds with S1P4 ag; 740 compounds, 7% hits; activation, % at 4.98 µM; AID 1523; in the data active means activation above about 12%
S1P1 ag = activates human S1P1, counter-screen for S1P4 agonists; shares compounds with S1P4 ag; S1P1 agonist cell-based assay, activation; activation, % at 4.98 µM; 740 compounds, 4% hits; in the data active means activation above about 21%
Target sequence (P21453 whole entry, looked up): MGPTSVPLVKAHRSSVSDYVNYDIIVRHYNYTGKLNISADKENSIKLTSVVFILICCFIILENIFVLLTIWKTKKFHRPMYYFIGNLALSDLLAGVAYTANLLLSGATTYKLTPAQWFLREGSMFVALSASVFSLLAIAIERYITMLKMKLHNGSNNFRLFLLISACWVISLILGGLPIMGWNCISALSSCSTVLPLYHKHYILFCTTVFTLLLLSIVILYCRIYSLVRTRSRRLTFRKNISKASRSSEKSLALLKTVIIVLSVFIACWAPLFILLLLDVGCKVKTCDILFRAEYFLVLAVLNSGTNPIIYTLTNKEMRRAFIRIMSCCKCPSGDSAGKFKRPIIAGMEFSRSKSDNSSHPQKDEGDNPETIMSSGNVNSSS
S1P4 antag conf = confirmation of human S1P4 receptor antagonists; S1P4-expressing cell line, antagonist mode, reporter read-out; 520 compounds, 71% hits; shares compounds with S1P4 antag; inhibition, % at 4.98 µM; in the data active means inhibition above about 30%
S1P1 antagonist = counter-screen for S1P4 antagonists: antagonists of human S1P1; cell-based S1P1 antagonist counterscreen, inhibition; shares compounds with S1P4 antag; AID 1564; 520 compounds, 37% hits; inhibition, % at 4.98 µM; in the data active means inhibition above about 40%;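 further: receptor stimulated with S1P near its EC80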
Of the large screens only hits and unclear results are named; the others gave an inactive call (follow-up assays come after a bar, where shown); ! = not active in a repeat. Rows were chosen to be rich in hits. Some 1% of all compounds tested hit in one or more screens of this group.

N=c1c(C(=O)NCc2ccc(F)cc2)cc2c(=O)n3ccccc3nc2n1CC1CCCO1 (stereo not drawn)	S1P4 ag 12.9 | S1P4 agonist cf 14.4 | S1P1 ag inactive
Cn1c(=O)n(C)c2cc(NC(=O)COc3ccc(Cl)cc3)ccc21	none
CCCCCCn1c(SCCCC)nc2c1c(=O)[nH]c(=O)n2C	none
Cc1cccc(N=c2oc3cc(O)ccc3cc2C(N)=O)c1	S1P4 ag 48, L929 necroptosis 83 | zVAD death conf inactive | S1P4 agonist cf inactive | S1P1 ag inactive
CC(=O)c1nnn(-c2c(F)cccc2F)c1C	none (no result: Hsp70 act)
O=C(Nc1ccc2oc(-c3ccncc3)nc2c1)c1ccc(F)cc1	S1P4 ag 20.2 | S1P4 agonist cf inactive | S1P1 ag inactive
COc1ccc(-c2nc(N)ncc2-c2csc(C)n2)c(O)c1OC	none
O=C(O)c1ccccc1N/N=C\c1ccnc2ccccc12	none
O=C(NCCCN1CCOCC1)c1cc(-c2cccs2)on1	none
C=C1C(=O)O[C@@H]2[C@H]1[C@@H](OC(=O)/C(C)=C/C)C/C(C)=C\C(=O)/C=C(\C)[C@@H]2O	L929 necroptosis 83.8 (no result: S1P4 antag, S1P4 ag, Hsp70 act) | zVAD death conf inactive
Cc1ccc2c(c1)C(C)CC(C)(C)N2C(=O)NC1CCCCC1 (stereo not drawn)	L929 necroptosis 87.5 | zVAD death conf 82.3
COc1cc(C(N)=O)cc(Cl)c1OCc1ccccc1	none
O=S(=O)(Nc1cccc2ncccc12)c1cccs1	S1P4 antag 54, L929 necroptosis 79 | zVAD death conf inactive | S1P4 antag conf 106 | S1P1 antagonist 91
COc1ccc(CCNC(=O)CNC(=O)Cn2ccc3ccccc3c2=O)cc1OC	none (no result: Hsp70 act)
O=C(CN1CCN(c2ccccc2)CC1)N1N=CCC1c1ccccc1 (stereo not drawn)	none
Oc1ccc(-n2cnnn2)cc1	S1P4 ag 30 | S1P4 agonist cf inactive | S1P1 ag inactive
O=C(/C=C/c1ccc2ccccc2n1)N1CCN(S(=O)(=O)c2ccccc2F)CC1	L929 necroptosis 84 (no result: Hsp70 act) | zVAD death conf inactive
S=C(Sc1ccc(Cl)cc1)Sc1ccc(Cl)cc1	L929 necroptosis 76.2 (no result: Hsp70 act) | zVAD death conf inactive
CN1C(=O)/C(=C\C(=O)c2cccs2)c2ccccc21	S1P4 antag 40, L929 necroptosis 86 | zVAD death conf inactive | S1P4 antag conf 97 | S1P1 antagonist 45
Brc1ccc(COn2ccnc2)cc1	L929 necroptosis 91, TNF death inh 61 | zVAD death conf 75
CCOc1cccc2sc(N(CCN(CC)CC)C(=O)c3cccc([N+](=O)[O-])c3)nc12	none
CCCC(=O)c1c[nH]c(C(=O)NCCCN2CCOCC2)c1	none
Cc1ccc(C(=O)CCC(=O)Nc2ccc(Cl)c(S(=O)(=O)Nc3cccc(Cl)c3)c2)cc1	none
COc1cccc(NC(=S)N(CCc2c(C)[nH]c3ccccc23)Cc2cccs2)c1	S1P4 ag 16 (no result: HSV replic up) | S1P4 agonist cf inactive | S1P1 ag inactive
O=C(CN1CCOCC1)Nc1nc2ccc(Br)cc2s1	L929 necroptosis 77 | zVAD death conf inactive
O=C(Nc1cccc(Cl)c1)Nc1nccs1	S1P4 antag 35!, L929 necroptosis 82! | zVAD death conf inactive | S1P4 antag conf inactive | S1P1 antagonist inactive
CS(=O)(=O)Nc1cccc2cccnc12	none
COc1ccc(C(=O)/C(=C\c2ccco2)N2C=CC=CC2=C(C#N)C#N)cc1	S1P4 antag 70, L929 necroptosis 97 | zVAD death conf inactive | S1P4 antag conf 117 | S1P1 antagonist 41
COc1cc(/C=N/n2nnnc2N)cc(OC)c1OC	none (no result: Hsp70 act)
Oc1ccc(/C=N/Nc2ncc(Br)cn2)c(O)c1	L929 necroptosis 92 | zVAD death conf inactive
Cc1ccc(CCC(=O)Nc2ccccc2F)s1	S1P4 ag 185.3 | S1P4 agonist cf inactive | S1P1 ag inactive
O=C(Cn1cc2c(n1)CCCCC2)Nc1ccccc1Br	none (no result: Hsp70 act)
CNc1nc(C)nc(N/N=C/c2ccccc2)n1	L929 necroptosis 75.9 | zVAD death conf inactive
CCOCCCn1c(=NC(C)=O)c(C#N)cc2c(=O)n3ccccc3nc21	S1P4 ag 24.9 (no result: Hsp70 act) | S1P4 agonist cf inactive | S1P1 ag inactive
COc1cc(/C=N/Nc2ccccc2)ccc1OC(=O)c1cccs1	none
C=CCN(c1ccccc1)S(=O)(=O)c1cccc(C(=O)Nc2nc3ccccc3[nH]2)c1	S1P4 ag 22.2 | S1P4 agonist cf inactive | S1P1 ag inactive
Cc1ccc(C)c(-c2cc(C(=O)Nc3sc(C)c(C)c3C(N)=O)c3ccccc3n2)c1	none
Cc1[nH]c2c(ccc3cccnc32)c1C	L929 necroptosis 77.9 (no result: Hsp70 act) | zVAD death conf inactive
NS(=O)(=O)c1ccc(NC(=S)Nc2ccn(Cc3cccc4ccccc34)n2)cc1	none
COc1cccc(C2/C(=C(\O)c3ccc4c(c3)OCO4)C(=O)C(=O)N2CCN(C)C)c1OC (stereo not drawn)	none
COc1cc2oc(-c3ccc(O)cc3)cc(=O)c2c(O)c1OC	L929 necroptosis 78.4 (no result: S1P4 antag, S1P4 ag, Hsp70 act) | zVAD death conf inactive
Cc1nc2nc(SCC(=O)c3ccc([N+](=O)[O-])cc3)[nH]c2cc1Br	L929 necroptosis 89.5 | zVAD death conf inactive
CC(C)(C)c1ccc(COn2ccnc2)cc1	none
CCN1CCN(Cc2ccc(NC(=O)c3cc(NC(=O)C(=O)c4c[nH]c5ccccc45)cc(OC)c3)cc2C(F)(F)F)CC1	none (no result: S1P4 antag, S1P4 ag, Hsp70 act)
O=C(NCCCn1ccnc1)c1cc(-c2cccs2)on1	L929 necroptosis 76 | zVAD death conf inactive
COc1cc2cc(CN(CCc3cccc(C)c3)C(=S)NCCCN3CCOCC3)c(=O)[nH]c2cc1OC	none
CCOc1ccc(Oc2c(/C=N/NC(N)=O)c(C)nn2-c2ccccc2)cc1	none
O=C(Cn1nnc(-c2ccc(Cl)cc2)n1)NCc1ccco1	none
CC1CCCCC1NC(=O)Cn1nnc(-c2ccc(Cl)cc2)n1 (stereo not drawn)	L929 necroptosis 78.2 | zVAD death conf inactive
C(=N\Nc1ccccn1)/c1c[nH]c2ccccc12	L929 necroptosis 91.6 (no result: Hsp70 act) | zVAD death conf 54.9
COc1ccc(-n2c(SCC(=O)O)nc3sc4c(c3c2=O)CCC4)cc1	HSV replic up inconclusive
COc1ccc(-c2nnc3sc(C4CCCCC4)nn23)cc1OC	L929 necroptosis 76 | zVAD death conf inactive
CC(=O)N(CCCc1ccc(C(C)(C)C)cc1)CCCN(C)C	none
O=C(COc1cccnc1[N+](=O)[O-])Nc1ccc2c(c1)OC(F)(F)O2	none (no result: L929 necroptosis)
